# Records with an inconclusive call do not appear. Entries that show only a call come without a potency. The source made the active and inactive calls. The call rests on the fitted dose curve; in most records, active means well fitted curve in the direction sought with a large enough effect in the repeat runs; inconclusive means weak or mixed curves; inactive means no such curve, though single readings can be large; an effect the other way counts as inactive or inconclusive.
# Assay: qHTS assay to identify small molecule antagonists of the thyroid receptor (TR) signaling pathway - cell viability counter screen (AID 743064); further: nearly all actives have a fitted effect of over 50% in size
# Settings: GH3.TRE-Luc viability, CellTiter-Fluor, 24 h; series mostly up to 70.3 µM
# Procedure, shortened: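 Viability of T3-stimulated (1 nM final) GH3.TRE-Luc cells is measured by CellTiter-Fluor fluorescence after 23.5 h compound exposure at 37 °C plus 30 min reagent incubation.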
Structure (SMILES),Potency,"activity change, negative = cytotoxic"
CN=C(NC#N)Nc1ccc(C2=NNC(=O)CC2C)cc1 (centres undefined),inactive,
O=C(OCC1(COC(=O)c2cccnc2)CCCC(COC(=O)c2cccnc2)(COC(=O)c2cccnc2)C1O)c1cccnc1,inactive,
OCCN(CCO)c1cccc(Cl)c1,inactive,
CCCC/C=C\CCCCCCCCCC=O,inactive,
CC(C)(C)OC(=O)c1ccc(O)cc1,inactive,
CC/C=C\CC1=C(C)CCC1=O,inactive,
CCC(C=O)CC,inactive,
BrCc1cccc(Oc2ccccc2)c1,inactive,
C[Si](C)(C)C,inactive,
N#Cc1ccc(C(=O)O)cc1,inactive,
O=C(NCCN1CCOCC1)c1ccc(Cl)cc1,inactive,
CC(C)CC(C)CC(C)CC(C)COC(=O)c1ccccc1C(=O)OCC(C)CC(C)CC(C)CC(C)C (centres undefined),inactive,
CCCOC(OCCC)OCCC,inactive,
CNC(=O)[C@H]1O[C@@H](n2cnc3c(NCc4cc(Cl)ccc4OCc4cc(C)no4)ncnc32)[C@H](O)[C@@H]1N,inactive,
FC(F)(F)c1ccccc1-n1ccnc1,inactive,
CC1COc2ccccc2N1 (centres undefined),inactive,
O=C(O)c1cc(Br)c(O)c(Br)c1,inactive,
C=CC(OCC)OCC,inactive,
CCOCCOCCOCC,inactive,

Structure (SMILES),Potency,"activity change, negative = cytotoxic"
C#CC(C)N(C)C(=O)Nc1ccc(Cl)cc1 (centres undefined),inactive,
CCO[Si](CCCS)(OCC)OCC,inactive,
N[C@@H](COP(=O)(O)O)C(=O)O,inactive,
Cc1ccccc1N=O,inactive,
COC(=O)C1CC(=O)C(C(=O)OC)CC1=O (centres undefined),,29.4% [at 8.44 µM] (inactive)
CC(=O)c1sc(C)nc1C,inactive,
CCC(C)(CCC(C)C)C(=O)O (centres undefined),inactive,
CC(C)(C)c1cc(CCC(=O)NN)cc(C(C)(C)C)c1O,inactive,
O=S(=O)(O)CCN1CCN(CCO)CC1,inactive,
CC(C)NCC(O)COc1cccc2[nH]ccc12 (centres undefined),inactive,
CC(=O)N[C@@H](CCC(=O)O)C(=O)O,inactive,
c1ccc2c(c1)ccc1c3ccccc3ccc21,inactive,
CCN(CC)CC(=O)Nc1c(C)cccc1C,inactive,
CC(C)C[C@H](NC(=O)CNC(=O)[C@H](Cc1ccc(O)cc1)NC(=O)[C@H](CO)NC(=O)[C@H](Cc1c[nH]c2ccccc12)NC(=O)[C@H](Cc1cnc[nH]1)NC(=O)[C@@H]1CCC(=O)N1)C(=O)N[C@@H](CCCN=C(N)N)C(=O)N1CCC[C@H]1C(=O)NCC(N)=O (stereo in doubt),inactive,
COc1ccc(OC)c(Cl)c1,inactive,
CC(CN)CC(C)(C)CCN (centres undefined),inactive,
O=C(NCC(O)CO)c1c(I)c(C(=O)NCC(O)CO)c(I)c(N(CCO)C(=O)CO)c1I (centres undefined),inactive,
NCCS,inactive,

# Assay: qHTS assay to identify small molecule antagonists of the thyroid receptor (TR) signaling pathway (AID 743065); further: nearly all actives have a fitted effect of over 55% in size
# Settings: GH3.TRE-Luc, T3-stimulated luciferase inhibition, 23.5 h; series mostly up to 70.3 µM
# Procedure, shortened: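 GH3.TRE-Luc rat pituitary cells carrying two TR response elements driving luciferase were plated for 4 h, given compound plus 1 nM T3 (final), and incubated 23.5 h at 37 C. ONE-Glo luminescence measured reporter inhibition; CellTiter-Fluor fluorescence tracked cytotoxicity.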
Structure (SMILES),Potency,"activity, negative = inhibition"
CN=C(NC#N)Nc1ccc(C2=NNC(=O)CC2C)cc1 (centres undefined),inactive,
O=C(OCC1(COC(=O)c2cccnc2)CCCC(COC(=O)c2cccnc2)(COC(=O)c2cccnc2)C1O)c1cccnc1,inactive,
OCCN(CCO)c1cccc(Cl)c1,inactive,
CCCC/C=C\CCCCCCCCCC=O,inactive,
CC(C)(C)OC(=O)c1ccc(O)cc1,inactive,
CC/C=C\CC1=C(C)CCC1=O,inactive,
CCC(C=O)CC,inactive,
BrCc1cccc(Oc2ccccc2)c1,inactive,
C[Si](C)(C)C,inactive,
N#Cc1ccc(C(=O)O)cc1,inactive,
O=C(NCCN1CCOCC1)c1ccc(Cl)cc1,inactive,
CC(C)CC(C)CC(C)CC(C)COC(=O)c1ccccc1C(=O)OCC(C)CC(C)CC(C)CC(C)C (centres undefined),inactive,
CCCOC(OCCC)OCCC,inactive,
CNC(=O)[C@H]1O[C@@H](n2cnc3c(NCc4cc(Cl)ccc4OCc4cc(C)no4)ncnc32)[C@H](O)[C@@H]1N,inactive,
FC(F)(F)c1ccccc1-n1ccnc1,inactive,
CC1COc2ccccc2N1 (centres undefined),inactive,
O=C(O)c1cc(Br)c(O)c(Br)c1,inactive,
C=CC(OCC)OCC,inactive,
CCOCCOCCOCC,inactive,

Structure (SMILES),Potency,"activity, negative = inhibition"
C#CC(C)N(C)C(=O)Nc1ccc(Cl)cc1 (centres undefined),inactive,
CCO[Si](CCCS)(OCC)OCC,inactive,
N[C@@H](COP(=O)(O)O)C(=O)O,inactive,
Cc1ccccc1N=O,inactive,
COC(=O)C1CC(=O)C(C(=O)OC)CC1=O (centres undefined),,-0.0159% [at 8.44 µM] (inactive)
CC(=O)c1sc(C)nc1C,inactive,
CCC(C)(CCC(C)C)C(=O)O (centres undefined),inactive,
CC(C)(C)c1cc(CCC(=O)NN)cc(C(C)(C)C)c1O,inactive,
O=S(=O)(O)CCN1CCN(CCO)CC1,inactive,
CC(C)NCC(O)COc1cccc2[nH]ccc12 (centres undefined),inactive,
CC(=O)N[C@@H](CCC(=O)O)C(=O)O,inactive,
c1ccc2c(c1)ccc1c3ccccc3ccc21,inactive,
CCN(CC)CC(=O)Nc1c(C)cccc1C,inactive,
CC(C)C[C@H](NC(=O)CNC(=O)[C@H](Cc1ccc(O)cc1)NC(=O)[C@H](CO)NC(=O)[C@H](Cc1c[nH]c2ccccc12)NC(=O)[C@H](Cc1cnc[nH]1)NC(=O)[C@@H]1CCC(=O)N1)C(=O)N[C@@H](CCCN=C(N)N)C(=O)N1CCC[C@H]1C(=O)NCC(N)=O (stereo in doubt),inactive,
COc1ccc(OC)c(Cl)c1,inactive,
CC(CN)CC(C)(C)CCN (centres undefined),inactive,
O=C(NCC(O)CO)c1c(I)c(C(=O)NCC(O)CO)c(I)c(N(CCO)C(=O)CO)c1I (centres undefined),inactive,
NCCS,inactive,
